Screening results (PubChem)
NS1 function inh – influenza NS1 inhibition. Potency, µM (highest dose often 46.1 µM). 0.4% of 270,000 active. AID 2326; calls by dose curve; also: actives are rising curves; nearly all actives have a fitted effect of over 50% in size
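Growth recovery, yeast-based: influenza A NS1 expressed in S. cerevisiae causes slow growth, and suppressors are detected by OD600. The parent strain without NS1 is used as positive control.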
HCV inh – inhibitors of hepatitis C virus infection; Huh7.5.1 HCVcc-Cre infection, luciferase reporter, 44 h; 3.4% of 340,000 active; Potency, µM (doses to about 41.8 µM), usual class: inhibitors
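Compounds are dispensed onto cells plated 4 h earlier at 1,000 per well, with HCVcc-Cre virus (about 0.5 moi) added next. Following 44 h of culture, luminescent signal is measured for 15 sec after 15 min with substrate at room temperature.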
Pf growth 96h – inhibits malaria parasite growth, 96 h. P. falciparum luciferase reporter growth, 96 h. Potency, µM (titrated, usually from 28.7 µM), usual class: inhibitors. 6.9% of 320,000 active. AID 504834
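P. falciparum expressing integrated firefly luciferase grown in erythrocytes (2% hematocrit, 0.05% parasitemia final) with compounds for 96 hours at 37 C, 5% CO2. Growth inhibition read as loss of luminescence after adding luciferase detection reagent.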
SARS PLP yeast – SARS-CoV PLP inhibition in yeast. S. cerevisiae expressing SARS-CoV PLpro, growth rescue. Potency, µM (series often up to 32.9 µM), usual class: activators. 0.19% of 330,000 active; calls by dose curve; also: nearly all actives have a fitted effect of over 55% in size
Pf growth 48h – P. falciparum growth inhibition at 48 hours (one generation); Potency, µM (titrated, usually from 28.7 µM), usual class: inhibitors; 5.9% of 310,000 active; P. falciparum luciferase growth in erythrocytes, 48 h; AID 504832
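Firefly luciferase activity from engineered P. falciparum reports growth; inhibitors lower the luminescent signal. Cultures contained 2% hematocrit erythrocytes at 0.1% final parasitemia.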
AMA1 RON2 block – disrupts binding of P. falciparum AMA1 to RON2 | AID 720542 | 0.2% of 360,000 active | Potency, µM (highest dose often 58.2 µM), usual class: inhibitors | AlphaScreen AMA1-biotinylated RON2 peptide binding; also: nearly all actives have a fitted effect of over 45% in size
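AMA1 (3D7) with his tag at 25 nM final met compounds first, then biotinylated RON2 peptide at 25 nM; detection used donor plus acceptor beads, 10 µg/mL apiece, read by AlphaScreen after 30 min at room temperature.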
Of the large screens only hits and unclear results are named; the others gave an inactive call; ! = a repeat was not active. Most compounds without a hit are left out; they make up all but 12% or so of the library. Unless noted, calls follow the shape of the dose curve; as a rule, active = well fitted curve in the direction sought with a large enough effect; inconclusive = small, poorly fitted or top-dose-only effect, or another doubt; inactive = no such curve, though single readings can be large; an effect the other way counts as inactive or inconclusive.

CCc1ccc(-c2cc(C(=O)N3N=C(C(F)F)CC3(O)C(F)F)c3ccccc3n2)cc1 (stereo unspecified)	HCV inh inconclusive, Pf growth 96h inconclusive, Pf growth 48h inconclusive
COc1ccc(NC(=O)CN2C(=O)COc3ccc(C)cc32)cc1	Pf growth 96h inconclusive
CCCC(=O)NC(c1cccc([N+](=O)[O-])c1)c1ccc2cccnc2c1O (stereo unspecified)	none (no result: NS1 function inh, HCV inh, Pf growth 96h, SARS PLP yeast, Pf growth 48h)
Cc1ccc(Cn2ccc(NC(=O)c3cc(-c4ccc(Br)cc4)on3)n2)cc1	Pf growth 96h inconclusive
O=C(Cn1cnc2cc([N+](=O)[O-])ccc2c1=O)NCCc1ccc(Cl)cc1	HCV inh 14.1µM
O=[N+]([O-])c1cc(O)c2ncccc2c1	HCV inh 0.562µM, Pf growth 96h inconclusive, Pf growth 48h inconclusive (no result: NS1 function inh)
O=C(CCN1C(=O)/C(=C\C=C\c2ccccc2)SC1=S)Nc1cccc(C(=O)O)c1	Pf growth 96h inconclusive
CCN(CC)c1ccc(SS(=O)(=O)O)cc1	Pf growth 96h 10µM!, Pf growth 48h 13µM
Cc1cccc(CSc2nc3ccccc3c(=O)n2C)c1	HCV inh 22.4µM, Pf growth 96h inconclusive, Pf growth 48h inconclusive (no result: NS1 function inh)
O=C(O)C/C(=C\c1cccc(NC(=O)c2ccccc2Cl)c1)c1nc2ccccc2s1	Pf growth 96h inconclusive
O=C(NCc1c(O)ccc2ccccc12)c1ccccc1	Pf growth 96h 10.4µM, Pf growth 48h inconclusive
CC(=O)N1CCN(c2ccc(NC(=O)c3ccc4c(c3)OCCO4)cc2)CC1	none (no result: Pf growth 48h)
COc1ccc(CCNC(=O)CCN2C(=O)COc3ccc(C)cc32)cc1OC	HCV inh 2.82µM
COc1ccc(/C=C/C2=CCN(C)CC2)cc1	none
CC(C)(C)c1ccc(O)c(N=Cc2c(O)ccc3ccccc23)c1	HCV inh inconclusive, Pf growth 96h inconclusive, Pf growth 48h inconclusive
CN(C)CC[C@@](O)(c1ccccc1)c1ccccc1Cl	Pf growth 96h 10.7µM, Pf growth 48h inconclusive (no result: NS1 function inh, HCV inh, SARS PLP yeast, AMA1 RON2 block)
CCOc1ccc(CCNC(=O)CCn2cccc2)cc1OCC	Pf growth 96h 1.7µM, Pf growth 48h inconclusive
O=C(CCn1cccc1)NCCc1ccc(Cl)cc1	Pf growth 96h 10µM
Cc1ccc(C(=O)OCn2ncc(Cl)c(Cl)c2=O)cc1	HCV inh 2.5µM, Pf growth 96h inconclusive, Pf growth 48h inconclusive
O=C(OCn1ncc(Cl)c(Cl)c1=O)c1ccc(C(F)(F)F)cc1	HCV inh 10µM
C[C@H](NC(=O)c1[nH]cnc1C(=O)Nc1ccc(CNC(=O)OC(C)(C)C)cc1)C(=O)OC(C)(C)C	HCV inh inconclusive, Pf growth 96h 9.28µM, Pf growth 48h 13.1µM
CCCN(CC(=O)Nc1ccccc1C)C(=O)COc1c(C)cccc1C	Pf growth 48h inconclusive (no result: NS1 function inh)
CC(C)(C)c1cc(CCC(=O)N2CCC2)cc(C(C)(C)C)c1O	none
CN1CCN(c2ccc([N+](=O)[O-])cc2NC(=O)c2cccs2)CC1	Pf growth 96h inconclusive
CC(=O)c1ccc(OCc2cc(C(=O)N3CCCCCCC3)no2)cc1	Pf growth 96h 13.1µM
CCN1C(=NCc2cc(OC)c(OC)c(OC)c2)N[C@@H](c2cccc(F)c2)C(C(=O)OC)=C1C	Pf growth 96h 10µM, Pf growth 48h 5.2µM (no result: HCV inh, AMA1 RON2 block)
CCN(CC)c1ccc(/C=c2\sc3nc4ccccc4n3c2=O)c(O)c1	HCV inh inconclusive, Pf growth 96h 10.4µM, Pf growth 48h 8.28µM (no result: NS1 function inh)
C=C(C)[C@@H]1CC=C(CN2CCC(CCOC)(C(=O)OCC)CC2)CC1	HCV inh inconclusive, Pf growth 96h inconclusive
COc1ccc(-c2cccc(C3CC=CC4C3C(=O)N(Cc3ccccc3)C4c3ccc(OC)c(Cl)c3)c2)cc1 (stereo unspecified)	Pf growth 96h 9.3µM, Pf growth 48h 12µM
COc1ccc(C(=O)NCC(=O)N2CCN(C(=O)c3ccco3)CC2)cc1[N+](=O)[O-]	none (no result: NS1 function inh, Pf growth 96h, Pf growth 48h)
COc1ccc(Cl)cc1N1Cc2ccccc2C1	Pf growth 48h 13µM (no result: Pf growth 96h)
CN(C)CCCNC(=O)c1cc(Br)ccc1Cl	Pf growth 96h 9.3µM (no result: Pf growth 48h)
COc1ccc(O[C@H]2C=C[C@@H](c3ccccc3)O[C@@H]2CO/N=C(\C)CCC(=O)OC[C@H]2O[C@H](c3ccccc3)C=C[C@@H]2Oc2ccc(OC)cc2)cc1	Pf growth 96h 2.33µM, Pf growth 48h 2.62µM (no result: AMA1 RON2 block)
Clc1ccc2nc(C3CCN(Cc4nnnn4C4CCCCC4)CC3)[nH]c2c1	Pf growth 48h 11.7µM
CCNC(=S)N/N=C/c1ccc(F)cc1	Pf growth 96h inconclusive, SARS PLP yeast inconclusive (no result: NS1 function inh, HCV inh, AMA1 RON2 block)
COc1ccc(N2Cc3ccccc3C2)cc1Cl	HCV inh inconclusive, Pf growth 48h inconclusive
CC(=O)Nc1ccc(NC(=O)CCS(=O)(=O)c2ccc3c(c2)oc(=O)n3C)cc1	Pf growth 96h 9.3µM
Cn1c(=O)n(C)c2cc(N3CCOCC3)c(NC(=O)c3ccc(F)cc3)cc21	Pf growth 96h 9.28µM, Pf growth 48h inconclusive
Cc1ccc([N+](=O)[O-])c2cccnc12	none
O=C1N2CCCCC1(c1ccccc1)CCCC2	none (no result: NS1 function inh, HCV inh, Pf growth 96h, SARS PLP yeast, Pf growth 48h)
CCN(CC(=O)Nc1ccc(NC(C)=O)cc1)C(=O)CSC(c1ccccc1)c1ccccc1	HCV inh 10µM, Pf growth 48h inconclusive (no result: NS1 function inh)
CC(C)(C)c1ccc(-c2nc(C#N)c(NCCCn3ccnc3)o2)cc1	Pf growth 96h 8.3µM, Pf growth 48h inconclusive
CCOC(=O)N1CCN(C(=O)c2ccc(Cn3c(=S)[nH]c4cc5c(cc4c3=O)OCO5)cc2)CC1	HCV inh inconclusive, Pf growth 96h inconclusive, Pf growth 48h 13µM
O=C(NCC(=O)N(Cc1cccs1)C(C(=O)NC1CCCCC1)c1ccncc1)c1ccco1 (stereo unspecified)	Pf growth 96h 5.86µM, Pf growth 48h inconclusive
CCCCC(=O)NC(c1ccc(Cl)cc1)c1ccc2cccnc2c1O (stereo unspecified)	HCV inh inconclusive (no result: NS1 function inh, Pf growth 96h, SARS PLP yeast, Pf growth 48h)
CCN1CCN(c2ccc(S(=O)(=O)N3CCOCC3)cc2NC(=O)c2ccc(Cl)s2)CC1	HCV inh inconclusive, Pf growth 96h inconclusive, Pf growth 48h inconclusive (no result: NS1 function inh)
COC(=O)C1=C(c2ccc(-c3ccccc3)c(F)c2)C[C@@H]2CC[C@H]1N2C(=O)NCC1CC1	HCV inh inconclusive, Pf growth 96h inconclusive, Pf growth 48h 4.65µM (no result: NS1 function inh)
